NLRP3 yeast inh: NALP3 inhibition in yeast. Yeast reconstituted NLRP3/ASC/caspase-1, beta-gal luminescence, 24 h. inhibition, % at 10 µM. 0.39% of 330,000 active;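 active = inhibition of 50% or more; inactive = inhibition below 50%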
tim10-1 inh: inhibits growth of tim10-1 mutant yeast. S. cerevisiae tim10-1 ts strain growth, BacTiter-Glo, 24 h. inhibition, % at 20 µM. 2.2% of 330,000 active;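 active = inhibition of at least 40%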;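 note: mutant grown at 25 °C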
TIM10 inh: TIM10 yeast growth inhibition. S. cerevisiae TIM10 strain growth, BacTiter-Glo luminescence, 24 h. inhibition, % at 10 µM. 1.4% of 330,000 active. AID 463195;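 active = inhibition of 40% or more at the single tested concentration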;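 note: wild-type TIM10 isogenic control strain grown at permissive 25 °C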
NALP1 yeast inh: blocks the NALP1 inflammasome reconstituted in yeast; S. cerevisiae NALP1/ASC/caspase-1 growth, X-gal OD620, 72 h; inhibition, % at 10 µM; 0.61% of 280,000 active; AID 2071; in the data active = inhibition mostly above about 24%, no sharp cut-off; inactive = mostly below about 32%
tim23-1 inh: growth inhibitors of tim23-1 mutant yeast; S. cerevisiae tim23-1 growth, BacTiter-Glo luminescence, 24 h; inhibition, % at 20 µM; 1.3% of 330,000 active;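 active = growth inhibition of the mutant yeast at or above 50%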;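 note: temperature-sensitive mutant grown at 25 °C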
NALP3 confirm: NALP3 inhibition confirmation in yeast; shares compounds with NLRP3 yeast inh; yeast expressing human NALP3, luminescence; inhibition, % at 10 µM; 81% of 1,300 active; in the data active = inhibition above about 48%
Casp1-ASC yeast: caspase-1-ASC yeast counter-screen hit; shares compounds with NLRP3 yeast inh; yeast expressing Caspase-1-ASC, luminescence counter screen; inhibition, % at 10 µM; 66% of 1,000 active
NALP3 yeast rt: retest-confirmed inhibitor of NALP3 in yeast; shares compounds with NLRP3 yeast inh; yeast expressing human NALP3, luminescence read-out; inhibition, % at 10 µM; 53% of 1,000 active; AID 488794
tim10-1 confirm: confirmation of tim10-1 mutant yeast growth inhibitors; shares compounds with tim10-1 inh; S. cerevisiae tim10-1 ts strain growth, BacTiter-Glo, 24 h; inhibition, % at 20 µM; 56% of 7,400 active;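 active = inhibition of yeast growth at or above a set limit in either of two repeat tests at 20 µM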;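 note: tim10-1 mutant grown at permissive 25 °C to find synthetic lethal compounds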
TIM10 conf: confirmation of TIM10 yeast growth inhibitors; 63% of 4,600 active; inhibition, % at 10 µM; S. cerevisiae tim10 strain growth, BacTiter-Glo luminescence, 24 h; shares compounds with TIM10 inh;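 active = inhibition of yeast growth at or above a set limit in either of two replicates at 10 µM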; note: this counterscreen used the strain with wild-type TIM10
tim23-1 confirm: confirmation of tim23-1 mutant yeast growth inhibitors. shares compounds with tim23-1 inh. inhibition, % at 20 µM. 83% of 4,400 active. S. cerevisiae tim23-1 growth, BacTiter-Glo luminescence, 24 h;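 active = inhibition above about 39% in either of two replicate wells at 20 µM, limit read from the data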;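 note: temperature-sensitive tim23-1 mutant grown at 25 °C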
Numbers stand for hits; i = inactive; nt = not tested or not shown. The list is not random: actives were taken first. Their share in the collection is about 4%. Cut-off read from the data, not from the text of the source, unless noted: active = inhibition above about 50%; inactive = the rest.

SMILES | NLRP3 yeast inh | tim10-1 inh | TIM10 inh | NALP1 yeast inh | tim23-1 inh | NALP3 confirm | Casp1-ASC yeast | NALP3 yeast rt | TIM10 conf | others
COc1ccc(C(=O)NNC(=S)NC(=O)c2ccc(Cl)cc2)cc1 | 54 | i | 42 | nt | i | 58 | 60 | 58 | i
C/C(=N\NC(=O)c1ccccc1O)C1C(=O)c2ccccc2C1=O | 86.6 | 53.5 | 72.7 | i | 73.1 | 92.3 | 91.5 | 84.1 | 70.4 | tim10-1 confirm=52.5;tim23-1 confirm=79.1
CCCCc1cc(O)c(CCCC)c(O)c1 | 51 | i | i | i | 53 | 62 | i | i | nt | tim23-1 confirm=42
Cn1c(N)c(C(=O)CSc2nnc(C3CC3)n2-c2ccccc2)c(=O)n(C)c1=O | i | i | i | nt | i | nt | nt | nt | nt
O=C(N/N=C/c1cccs1)c1ccc2ccccc2c1 | 66 | i | 47 | i | i | 81 | 68 | 66 | i
O=C(OCC(=O)N1CCCc2ccccc21)c1ccc(Br)o1 | i | i | i | i | i | nt | nt | nt | nt
Cc1ccc(-c2csc(NC(=O)c3cccc(C)c3)c2C(=O)O)cc1 | 65 | 72 | 83 | nt | 83 | 70 | 66 | 61 | 90 | tim10-1 confirm=84;tim23-1 confirm=89
Cc1ccc(Sc2ccc(NC(=O)CCl)cc2)c(C)c1 | 58.5 | i | 59.3 | i | i | 69.5 | 78.4 | 58.4 | 42.7
O=C(N/N=C1\CCS(=O)(=O)c2ccc(F)cc21)c1ccc(O)cc1 | i | i | i | nt | i | nt | nt | nt | nt
O=C(NC(=S)Nc1cccc([N+](=O)[O-])c1)C1CCCC1 | 54 | 54 | 47 | i | i | 73 | 60 | 58 | 52 | tim10-1 confirm=45
Cc1ccc(C(=O)Cn2cnc3ccccc3c2=O)cc1C | 63 | i | 53 | i | i | 78 | 55 | 54 | 34
CN1/C(=C/C(=O)c2cccs2)Sc2ccccc21 | 78 | i | 73 | i | i | 81 | 97 | 93 | 61
CCCn1cc(CN2CCCC(C(=O)c3ccc4c(c3)OCO4)C2)c(C)n1 (centres undefined) | i | i | i | i | i | nt | nt | nt | nt
CCN(c1ccccc1)S(=O)(=O)c1ccc2c(c1)C(C)(C)C(=O)N2C | i | i | i | i | i | nt | nt | nt | nt
Cc1cc2c(c(C)c1Cl)C(c1ccc3c(c1)OCO3)CC(=O)O2 (centres undefined) | nt | i | i | nt | i | nt | nt | nt | nt
CC(C)CCOc1cccc(OCC(=O)Nc2ccncc2)c1 | 66 | i | 56 | i | i | 78 | 86 | 60 | 50
Cc1ccc(NC(=O)CN2C(=O)S/C(=C\c3cc(Cl)c(OCC(=O)O)c(Cl)c3)C2=O)cc1 | i | i | i | i | i | nt | nt | nt | nt
O=Cc1cn(-c2ccccc2)nc1-c1ccc2c(c1)OCCO2 | 50 | 53 | 47 | i | 72 | 57 | 52 | 60 | 62 | tim10-1 confirm=59;tim23-1 confirm=78
COc1cc(C(=O)N/N=C/c2ccc(OC(=O)c3cccc(C)c3)cc2)ccc1O | i | i | i | i | i | nt | nt | nt | nt
O=C(OCC(=O)c1c[nH]c2ccccc12)c1ccc([N+](=O)[O-])s1 | 83.6 | 40.3 | 72.9 | i | i | 91.3 | 85.6 | 91.7 | 84.2 | tim10-1 confirm=52.6
CCCNC(=O)c1ccc(-c2nc3ccccc3s2)s1 | 58 | i | 55 | i | 56 | 76 | i | i | 33 | tim23-1 confirm=77
CC1CC1C(=O)Nc1ccc(-c2ccccc2)cc1 (centres undefined) | 50.6 | i | 42.7 | i | i | 63.7 | nt | nt | 36.3
CN1CCC(N(C)C(=O)c2ccc(Cl)c(S(=O)(=O)N3CCOCC3)c2)CC1 | i | i | i | nt | i | nt | nt | nt | nt
CCOc1ccccc1NC(=S)NCCc1ccc(F)cc1 | i | i | i | i | i | nt | nt | nt | nt
O=C(Nc1cccc(F)c1)c1ccc2c(c1)OCO2 | 65 | i | 50 | i | i | 65 | 68 | 62 | i
SMILES | NLRP3 yeast inh | tim10-1 inh | TIM10 inh | NALP1 yeast inh | tim23-1 inh | NALP3 confirm | Casp1-ASC yeast | NALP3 yeast rt | TIM10 conf | others
COc1ccc(C)cc1NC(=O)Nc1ccc(C(=O)N2CCCC2)cc1 | i | i | i | i | i | nt | nt | nt | nt
O=C(Nc1cccc(Cl)c1)c1ccc2ncsc2c1 | 67 | i | 50 | i | i | 86 | 81 | 76 | 45
COc1cccc(/C=C/C(=O)NCc2cn3cc(Cl)ccc3n2)c1OC | i | i | i | i | i | nt | nt | nt | nt
OC(COC(c1ccccc1)c1ccccc1)CN1CCc2ccccc2C1 (centres undefined) | i | i | i | i | i | nt | nt | nt | nt
CCCN(CC(=O)Nc1ccccc1C)C(=O)c1cccc(S(=O)(=O)N2CCN(c3ccccc3)CC2)c1 | i | i | i | nt | i | nt | nt | nt | nt
CCC(C)(C)n1nnnc1C(c1cccs1)N1CCc2ccccc21 (centres undefined) | i | i | 49.5 | i | i | i | nt | nt | 34.5
CC(C)c1ccc(-c2csc(NC(=O)c3cccs3)c2C(=O)O)cc1 | 71 | 76 | 81 | i | 67 | 84 | 76 | 74 | 92 | tim10-1 confirm=86;tim23-1 confirm=89
COc1cccc(C(C[N+](=O)[O-])c2c(C)[nH]n(-c3ccccc3)c2=O)c1 (centres undefined) | 52 | 51 | 62 | 85 | i | 58 | i | i | 89 | tim10-1 confirm=64
COC(=O)[C@H](Cc1ccccc1)NC(=O)C1CCN(C(=O)[C@H](C)NS(=O)(=O)c2ccc(C)cc2)CC1 | i | i | i | i | i | nt | nt | nt | nt
CC(C)(C)C(=O)NC(=S)Nc1ccccc1N1CCCC1 | i | i | i | i | i | nt | nt | nt | nt
COc1ccc(C(CC(=O)O)NS(=O)(=O)c2ccc3c(c2)NC(=O)CO3)cc1 (centres undefined) | i | i | i | i | i | nt | nt | nt | nt
CC1=C/C(=N\OS(=O)(=O)c2ccccc2)C(C)=CC1=O | i | 91.3 | 87.1 | i | i | i | nt | nt | i | tim10-1 confirm=80.0
CCC(=O)N1CCN(c2ccc(NC(=O)c3ccc([N+](=O)[O-])o3)cc2Cl)CC1 | nt | nt | nt | i | nt | nt | nt | nt | nt
C#CCNC(=O)C1=C[C@@H](c2csc3ccccc23)C[C@@H](OCc2ccc(CO)cc2)O1 | i | i | i | i | i | nt | nt | nt | nt
Cc1cccc(NC(=O)c2cnc3ccccn3c2=O)c1 | 50.7 | i | i | nt | 61.3 | 77.2 | nt | nt | nt | tim23-1 confirm=55.0
CC(C)(C)n1nc(-c2ccc(F)cc2)c2c(N)ncnc21 | 92.9 | i | 69.1 | 91.7 | 73.1 | 93.3 | 96.1 | 92.0 | 51.1 | tim23-1 confirm=61.1
Cc1ccc(-c2csc(NC(=O)/C=C/c3ccco3)c2C(=O)O)cc1 | 83 | 76 | 81 | i | 79 | 90 | 90 | 84 | 79 | tim10-1 confirm=74;tim23-1 confirm=89
COCCn1c(C)cc(C(=O)CSc2nnnn2C2CCCC2)c1C | i | i | i | nt | i | nt | nt | nt | nt
CCn1c2ccccc2c2cc(/C=N/n3cn[nH]c3=S)ccc21 | 68 | 51 | 48 | i | i | 74 | 82 | 63 | 49 | tim10-1 confirm=35
CC(C)C(NC(=O)Nc1ccccc1)C(=O)Nc1cccc(S(=O)(=O)N(C)C)c1 (centres undefined) | i | i | i | i | i | nt | nt | nt | nt
